CHX counter: affects cycloheximide protein synthesis inhibition readout, counter-screen. AID 2314. max response, %. cell reporter, cycloheximide protein synthesis inhibition counterscreen. 300,000 tested, 12% active; in the data active means max response mostly above about 13%, no sharp cut-off; inactive means mostly below about 14%; further: read at 38.3 µM for the half of the compounds with a filed dose; 0% is about no effect
Shiga inhibitor: blocks Shiga toxin action in Vero cells; Vero cells, Shiga toxin protein synthesis inhibition reporter; inhibition, % at 38.7 µM; 290,000 tested, 9.2% active; AID 2315; in the data active means inhibition mostly above about 28%, no sharp cut-off; inactive means mostly below about 43%; further: 0% is about no effect
HCV inhibitor: inhibitors of hepatitis C virus infection. Huh7.5.1 HCVcc-Cre infection, luciferase reporter, 44 h. Potency, µM (doses to about 41.8 µM), for the others: top-dose activity change, negative = inhibition, usual class: inhibitors. 340,000 tested, 3.4% active; active means well fitted inhibition curve with a large enough effect; inconclusive means small, poorly fitted or top-dose-only effect, or another doubt; inactive means no such curve, though single readings can be large or run the other way; further: potency means the concentration at half of the fitted maximal effect; on the % scale 0 is the no-effect control and ±100 the full control effect
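Luciferase read-out (15 sec integration) after a 15 min room-temperature substrate step quantifies HCVcc-Cre infection. Cells, 1,000 per well, had compound added 4 h post-plating, then virus at ~0.5 moi, and were cultured 44 h.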
Lassa entry inh: Lassa virus entry inhibition; Lassa virus pseudotype entry inhibition, cell reporter; Potency, µM (doses to about 37.9 µM), for the others: top-dose activity change, negative = inhibition, actives largely listed as inhibitors; 300,000 tested, 1.2% active; calls by dose curve; tested in HEK293 cells; further: potency means the concentration at half of the fitted maximal effect; on the % scale 0 is the no-effect control and ±100 the full control effect; nearly all actives have a fitted effect of over 50% in size
MARV entry inh: inhibitors of Marburg virus binding or cell entry | Marburg virus pseudotyped entry inhibition, cell reporter | 300,000 tested, 1.8% active | Potency, µM (series often up to 37.8 µM), for the others: at the top dose activity change, negative = inhibition, usual class: inhibitors; calls by dose curve; tested in HEK293 cells; further: potency means the concentration at half of the fitted maximal effect; on the % scale 0 is the no-effect control and ±100 the full control effect
FMDV inh: blocks foot and mouth disease virus; AID 1159524; 410,000 tested, 1.2% active; FMDV antiviral cell-based qHTS; Potency, µM (titrated, usually from 57.9 µM), for the others: at the highest dose activity change, negative = inhibition, usual class: inhibitors; calls by dose curve; tested in HEK293T cells; further: read-out not given here; potency means the concentration at half of the fitted maximal effect; on the % scale 0 is the no-effect control and ±100 the full control effect; nearly all actives have a fitted effect of over 45% in size
Numbers without * were called inactive; ? = inconclusive; . = no result given; + = active, no number; [ ] = remark or other dose. A selection: hits, their analogues and other compounds. The true share with any hit is near 13%.

SMILES	CHX counter	Shiga inhibitor	HCV inhibitor	Lassa entry inh	MARV entry inh	FMDV inh
Cc1ccc(C2NC(=O)NC3=C2CCc2ccccc23)cc1 (stereo unspecified)	57.2*	70.6*	-28.2%	7.0%	-1.3%	?
COc1ccc(-n2nc(C(=O)NCC(=O)N3CCCC(C)C3)c3ccccc3c2=O)cc1 (stereo unspecified)	18.0*	38.8	-2.6%	.	?	33.5%
CSc1nsc(/C=C/Nc2ccc(O)cc2C)c1C#N	28.3*	27.7	?	.	.	23.7%
CS(=O)(=O)c1ccc(Cl)c(C(=O)O)c1	6.8	-13.0	14.0%	15.8%	21.4%	.
Cn1cc(C(=O)c2ccc(Cl)cc2)cc1-c1nc2ccccc2n1C	-5.9	-8.3	25.1µM*	?	?	15.8µM*
c1ccc(NNC2=NCCCCC2)cc1	16.6	3.6	-7.2%	.	.	-20.0%
Clc1ccccc1OCc1nnc(-c2ccccc2Br)o1	52.2*	120.2*	-8.2%	?	6.2%	66.2%
CCOC(=O)c1nc(NCc2ccccc2)sc1C	62.6*	89.1*	?	.	17.5%[46.1 µM]	0.0%
CCOC(=O)Cc1csc(NC(=O)c2cc(C)cc(C)c2)n1	-1.8	18.9	-14.3%	-17.0%[46.1 µM]	-24.6%[46.1 µM]	0.0%
O=C(Cc1ccccc1)NC(=S)Nc1ccc2oc(-c3ccccc3F)nc2c1	29.3	50.0*	7.3%	?	-7.7%[46.1 µM]	32.4%
O=c1[nH]c(CSc2nnc(-c3ccccc3)n2-c2ccccc2)nc2ccccc12	-2.8	-2.5	-14.4%[0.335 µM]	-5.8%	29.8%	-11.1%
COc1ccc(OC)c(S(=O)(=O)NCC(=O)NC2CCCCCC2)c1	.	.	0.2%	.	.	27.9%
Cc1ccc(NC(=O)c2cc3c(s2)CCC3)cc1S(=O)(=O)N1CCOCC1	1.0	-10.2	7.94µM*	-12.0%	-20.4%	?
O=C(NNC1OC(CO)C(O)C(O)C1O)c1cccc(Br)c1 (stereo unspecified)	5.2	-2.0	28.9%	9.6%	2.2%	-10.2%
O=C(c1[nH]ncc1-c1cccc(Br)c1)C1CO1 (stereo unspecified)	+	13.5	?	?	?	35.5µM*
O=C(CN1C2CCCC1CC(NC(=O)C1CCCCC1)C2)Nc1ccccc1C(F)(F)F (stereo unspecified)	-5.5	21.2	10µM*	?	?	?
CCOc1ccc(C(=O)CCN2CCCCCC2)cc1	15.1	-1.9	-17.1%	?	-7.6%	0.0%
O=C(CSc1ccc(Cl)cc1)NC1CCCC1	35.4*	72.5*	5.5%	3.9%	18.8%	49.4%
CCOC(=O)C1CCN(CC(=O)Nc2c(C(=O)OC)[nH]c3ccc(Cl)cc23)CC1	-2.9	-11.1	10µM*	?	10µM*	?
Cc1cccn2c(=O)c(/C=C(\C#N)C(=O)NC3CCS(=O)(=O)C3)c(Oc3ccccc3Cl)nc12 (stereo unspecified)	-5.9	-3.8	-14.9%	-10.9%[46.1 µM]	?	20µM*
Cn1c(SCC(=O)N2CCN(c3ccccc3)CC2)nnc1-c1ccccc1	-0.8	4.0	?	-1.1%	-28.1%	?
CCN1C[C@@]2(COC)C3[C@@H](OC)[C@H]4C1[C@@]3(C1C[C@]3(O)C(OC)[C@H](O)[C@@]4(OC(C)=O)C1[C@H]3OC(=O)c1ccccc1)[C@H](OC)C[C@H]2O (stereo partly specified)	-4.3	-2.2	.	.	.	.
Cc1ccc(-c2onc3ccc(C4OCCO4)cc23)cc1	14.0*	71.4*	?	-18.4%	19.2%[46.1 µM]	2.2%
COc1ccc2oc(C(=O)NCC(c3ccco3)N(C)C)c(C)c2c1 (stereo unspecified)	.	.	-22.1%	-7.0%[46.1 µM]	0.3%	55.4%
CC(C)(C)C(=O)Nc1ccc(N2CCN(c3ccc(C(F)(F)F)cn3)CC2)nc1	-3.0	-11.4	-9.8%	7.2%[46.1 µM]	6.2%[46.1 µM]	-14.8%
SMILES	CHX counter	Shiga inhibitor	HCV inhibitor	Lassa entry inh	MARV entry inh	FMDV inh
O=C(NCc1ccc2c(c1)OCO2)c1ccccn1	20.2*	-6.1	18.1%	27.2%	18.2%	32.0%
COCC(C)N=C1NN=C(c2cccs2)C(CC(=O)O)S1 (stereo unspecified)	5.5	-3.3	18.1%	.	.	-2.8%
COc1ccc(CC(=O)NCc2nnc(SCc3ccc(C)cc3)n2C)cc1	-1.3	-4.3	-27.7%	3.3%[46.1 µM]	2.8%	-12.2%
CCOC(=O)COc1cc(N)c(Cl)cc1Cl	27.0*	14.9	?	5.2%	7.2%[46.1 µM]	-0.6%
O=S(=O)(c1ccc(OCC(O)CNC23CC4CC(CC(C4)C2)C3)c(Cl)c1)N1CCOCC1 (stereo unspecified)	0.5	-1.7	?	-3.4%[46.1 µM]	2µM*	-0.7%
Cc1ccc(OCc2cc(C(=O)N3CCC(c4ccccc4Cl)C3)no2)cc1C (stereo unspecified)	62.6*	72.8*	?	.	.	31.3%
Cc1cccc(Oc2ccc(N)cc2)c1	31.3*	42.8	?	-1.1%	23.3%	0.0%
COCC(=O)N1CCC2(CCCN(C(=O)Nc3cccc(C#N)c3)C2)CC1	.	.	.	.	.	-7.6%
COC(=O)CNC(=O)c1ccc(=O)oc1	2.1	41.1	7.2%	-0.5%	-19.4%[46.1 µM]	-13.8%
COc1ccc(/C=N/NC(=O)c2cccnc2)cc1O	18.9*	.	18.1%	-3.7%	?	37.4%
Cc1ccc(-c2nnc(SCC(=O)N3CCCC3)o2)cc1	17.0*	56.4	-0.4%	?	11.4%	56.4%
Cc1nn(-c2ccccc2)cc1C(=S)Nc1ccccc1	27.4*	64.0*	-19.7%	?	?	32.3%
O=C(CN1C(=O)NC2(CCCCC2)C1=O)N1CCN(S(=O)(=O)c2ccc(F)cc2)CC1	.	.	19.3%	8.4%	10.7%	-7.8%
O=C(CSc1ccc(Br)cc1)NC1CCCCCC1	.	.	3.7%	16.8%	17.5%	35.0%
CC1CCCN(C(=O)Cc2cccc3ccccc23)C1 (stereo unspecified)	20.4	3.6	-3.5%	?	?	5.4%
NNC(=O)C1CCCN1S(=O)(=O)c1ccc(Cl)cc1 (stereo unspecified)	-3.8	-9.0	6.3%	-22.9%	-25.9%[46.1 µM]	-10.2%
CNC(=S)NNC(=O)c1sccc1C	17.5*	33.7	20.2%	6.9%	12.2%	5.4%
CCCCOC(=O)N(C)SN(C)C(=O)Oc1cccc2c1OC(C)(C)C2	-8.6	-5.7	.	.	.	.
OC(COC(c1ccccc1)c1ccccc1)CN1CCN(c2cccc(Cl)c2)CC1 (stereo unspecified)	-5.1	-7.3	?	-29.5%[46.1 µM]	?	-4.7%
CC(=O)c1ccc(NC(=O)Cn2c(=O)cc(C)c3c(C)nn(-c4cccc(F)c4)c32)cc1	.	.	.	-1.0%[46.1 µM]	.	6.8%
O=C(NNC(=S)Nc1ccc(Cl)c(Cl)c1)c1cccc([N+](=O)[O-])c1	1.9	9.6	-15.0%	3.5%	?	17.9%
